MITF TRPM1 HTS = activators of MITF-driven TRPM1 promoter reporter, primary screen, cell-based, SK-MEL-5, luciferase, single point; SK-MEL-5 TRPM1-promoter luciferase, 24 h; % of positive control, neutral wells = 0; activation, % at 12.5 µM; 0.75% of 300,000 active;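 active = mean activation of at least 80% with every replicate also reaching 80%; inconclusive = mean reaches 80% but some replicate falls short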
N-glyco inh = increase of ERlucT glycosylation luciferase signal, primary screen, N-linked glycosylation inhibitor project, D54 ERlucT cells, luminescence, set 2; D54 ERlucT glycosylation luciferase reporter, 24 h; percent of 100 nM tunicamycin response; reporter increase, % at 12.5 µM; 0.23% of 360,000 active; AID 588692, 2011;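 active = mean luciferase reporter signal, scaled so untreated is 0 and the glycosylation-blocking control 100, at or above a set limit in every replicate; inconclusive = mean reaches the limit but not every replicate does; inactive = mean below the limit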;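 also: luciferase carries N-glycosylation sites so blocking glycosylation raises the light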
PfHsp90 set2 = growth inhibition of PfHsp90-expressing yeast, primary screen, antimalarial PfHsp90 inhibitor project, S. cerevisiae, BacTiter-Glo luminescence, single point, set 2 | BacTiter-Glo ATP, 48 h; yeast lacking PDR1 and PDR3 efflux regulators | inhibition, % at 9.4 µM | 0.32% of 310,000 active;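 active = every replicate shows inhibition above about 80%, whatever the replicate mean, limit read from the data; inconclusive = mean inhibition reaches the set limit but some replicate falls short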
Wnt act = Wnt/beta-catenin pathway activators, primary screen, cell-based, plate reader, single point; Wnt/beta-catenin reporter cell assay, activator; AID 743398, 2014; 1.2% of 300,000 active; activation, % at 9.35 µM; in the data active = activation above about 30%, passing the limit was not always enough; inconclusive = no clear call, values can overlap the other calls
Vif imaging = HIV Vif self-association inhibitors, primary screen, imaging, HEK293T, single point; HEK293T cells, Vif self-association by quenched fluorescence, 24 h; inhibition, % at 7.49 µM; 0.35% of 340,000 active; in the data active = inhibition above about 50%, passing the limit was not always enough; inconclusive = no clear call, values can overlap the other calls; inactive = below about 31%
esBAF inh = Bmi1 luciferase reporter increase in mESCs, primary screen, esBAF inhibitor project, mouse ES cells, Bmi1 luciferase knock-in, single point. 2% of 350,000 active. 24 h; 100% = twice the neutral-well signal. reporter increase, % at 12.5 µM; in the data active = activation above about 40%; inconclusive = no clear call, values can overlap the other calls;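 also: a rise in the Bmi1 reporter signal indicates esBAF inhibition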
Each line names hits and unclear results; the compound was inactive in the other large screens. Rows were chosen to be rich in hits. Some 3% of all compounds tested hit in one or more screens of this group.

O=C(NC(=S)NNC(=O)c1ccccc1O)c1cccs1	none (no result: esBAF inh)
C[C@@H]1CN([C@@H](C)CO)C(=O)c2cc(NC(=O)Nc3ccc4c(c3)OCO4)ccc2O[C@@H](C)CCCCO[C@H]1CN(C)C(=O)Nc1ccccc1	esBAF inh 65.9 (no result: MITF TRPM1 HTS, N-glyco inh, PfHsp90 set2, Wnt act, Vif imaging)
C=CCn1cccc(C(=O)Nc2ccc(C)cc2)c1=O	none (no result: MITF TRPM1 HTS)
O=C(CC(SCCO)c1ccc2c(c1)OCO2)c1cccs1 (stereo not drawn)	MITF TRPM1 HTS 88.2, Wnt act 41.9, esBAF inh 84.0
O=C(COc1ccc(Cl)cc1Cl)NC(=O)N1CCCCC1	MITF TRPM1 HTS 95.0, esBAF inh 59.1 (no result: Wnt act)
O=C(NCCC1=CCCCC1)C1CCC(CNc2nc(=S)[nH]c3ccccc23)CC1 (stereo not drawn)	N-glyco inh 58
CCOc1ccc2oc(C(=O)NNC(=O)c3ccccc3O)c(C)c2c1	esBAF inh 48.1
CC(C)n1c(CNC(=O)c2ccccc2F)nnc1SCC(=O)NC1CCCCC1	Vif imaging 53.5
O=C(Nc1cc2c(cc1Cl)OCCCO2)c1ccccc1	esBAF inh 57
Cc1ccc(NC(=O)c2sc3ccccc3c2Cl)nc1	none
CCCN1C(=O)CC(Sc2ncccc2C(=O)O)C1=O (stereo not drawn)	none
Cc1cc(=O)[nH]c(N/N=C/c2ccc(C)o2)n1	none (no result: esBAF inh)
O=C(/C=C/c1ccc(F)cc1)NCCC1=CCCCC1	Wnt act 65.0, esBAF inh 78.1 (no result: MITF TRPM1 HTS)
Nc1nc(Nc2ccc(Cl)cc2Cl)nc(C(F)(F)F)n1	esBAF inh 63.9 (no result: Wnt act)
CCOc1ccc(S(=O)(=O)n2c(C)nc3ccccc32)cc1	none (no result: Vif imaging)
O=C(CCc1ccccc1)Nc1ccc(Cl)cn1	Vif imaging inconclusive, esBAF inh 43 (no result: Wnt act)
Cc1cc(C)nc(N/N=C/c2ccccc2OCc2ccccc2)n1	none
COc1ccc(OCc2cc(C(=O)N3CCCC(CO)C3)no2)c2ccccc12 (stereo not drawn)	Wnt act 32.7 (no result: esBAF inh)
C[C@H](CO)N1C[C@H](C)[C@@H](CN(C)S(=O)(=O)c2cccc(F)c2)OCc2cn(nn2)CCCC1=O	none (no result: MITF TRPM1 HTS, PfHsp90 set2)
COC(=O)C1=CNC=C(C(=O)OC)C1c1ccccc1Cl	none
Cc1cc(C)n(-c2nc3c(c(=O)n(C)c(=O)n3C)n2CCO)n1	none (no result: esBAF inh)
Cc1ccc(N=Cc2nc(-c3ccco3)oc2O)cc1	MITF TRPM1 HTS 104, Wnt act 37, esBAF inh 48
C/C(=N\OC(=O)Nc1ccccc1)c1ccc(C)cc1	MITF TRPM1 HTS 100.7 (no result: esBAF inh)
COc1ccc2nc3oc(C(=O)N4CCN(c5cccc(Cl)c5)CC4)cc3cc2c1	none (no result: Wnt act, Vif imaging)
CC1CCN(c2ccc(C(=O)NCc3cccs3)cn2)CC1	esBAF inh 58.7 (no result: Wnt act)
O=C1c2ccccc2C(=O)N1CCOCCN1C(=O)c2ccccc2C1=O	none (no result: Wnt act)
COc1cc(OC)cc(C(=O)Nc2nnc(NC(=S)Nc3ccccc3)s2)c1	none (no result: Wnt act, esBAF inh)
COc1ccc(-c2cc(-c3ccc(O)cc3)nc(N)c2C#N)cc1OC	N-glyco inh 26.8
O=S1(=O)CC(N2CCN(c3ccccn3)CC2)CN1Cc1ccccc1 (stereo not drawn)	none (no result: MITF TRPM1 HTS, PfHsp90 set2, Vif imaging)
CC(C)Nc1ncnc2c1cnn2-c1ccccc1	Wnt act 53 (no result: MITF TRPM1 HTS)
Cc1noc(C)c1C(=O)Nc1sc(C)c(-c2ccccc2)c1C#N	none (no result: Wnt act)
O=c1c2cc(-c3ccccc3)sc2nc2n1CCC2	Wnt act 60.2 (no result: MITF TRPM1 HTS, N-glyco inh, PfHsp90 set2, Vif imaging, esBAF inh)
Clc1ccc(-c2csc(N3CCOCC3)n2)cc1	none (no result: esBAF inh)
C=CCNC(=O)c1ccc2c3n(nc2c1)-c1ccc(Cl)cc1CO3	MITF TRPM1 HTS 89.6, Wnt act 43.8, esBAF inh 53.0
COc1ccc(NC(=O)N(C)C[C@@H]2OCCCC[C@H](C)Oc3ccc(NS(=O)(=O)c4ccc(F)cc4)cc3C(=O)N([C@H](C)CO)C[C@@H]2C)cc1	none (no result: MITF TRPM1 HTS, N-glyco inh, PfHsp90 set2, Wnt act, Vif imaging)
Cc1ccc2c(COC(=O)c3ccccc3F)cc(=O)oc2c1	none
O=C/C(=C\Nc1ccccn1)c1nc2cc(Cl)ccc2o1	Vif imaging 61, esBAF inh 47
CC[C@H](C)[C@H](NC(N)=O)C(=O)Nc1ccc(S(=O)(=O)NC(C)C)cc1	none
CC(=O)Nc1cc(C(=O)OCC(=O)c2ccc(C)cc2)ccc1C	Wnt act inconclusive, esBAF inh 78
Cc1cccc2c1-c1sc(C(=O)Nc3nccs3)cc1CO2	esBAF inh 47.3
CC(=O)Nc1ccccc1C(=O)C(=O)Nc1ccccc1	esBAF inh 35
COc1ccc(CN2C(=O)CSCC2=O)cc1OC	none
CCOc1ccccc1NC(=O)c1ccc2c(c1)C(=O)N(CC)C2=O	none
COc1ccc(NC(=O)c2cc3ccccc3o2)cc1	esBAF inh 58
COc1cc(/C=N/O)ccc1Oc1ccc([N+](=O)[O-])cc1[N+](=O)[O-]	Wnt act 36
Cc1ccc(NC(=O)CCC(=O)NNC(=O)c2ccco2)c(C)c1	none
CCc1ccc(/C=C2/SC(=S)N(CCC(=O)Nc3ccc(C(=O)O)cc3)C2=O)cc1	none (no result: PfHsp90 set2)
Cc1cc(C)n(CCOc2ccc(Cl)cc2Cl)n1	none
CCOC(=O)Cn1nc(/C=C/c2ccc(OC)cc2)ccc1=O	none (no result: PfHsp90 set2, Wnt act)
Oc1ccc(Nc2nc(N3CCCC3)c3ccccc3n2)cc1	N-glyco inh 53 (no result: Wnt act, esBAF inh)
Cc1cc(NC(=O)c2ccco2)ncc1NC(=O)Cc1ccccc1	esBAF inh 45 (no result: Wnt act)
Clc1ccc(CONc2ncnc3nonc23)c(Cl)c1	esBAF inh 53.3
O=C(COC(=O)/C=C/c1ccc(C(F)(F)F)cc1)NCCC1=CCCCC1	none
Cc1ccc(CNC(=O)c2ccc[nH]2)cc1	none (no result: esBAF inh)
CN(C)S(=O)(=O)c1cccc(C(=O)Nc2cc(S(=O)(=O)N3CCOCC3)ccc2O)c1	none (no result: esBAF inh)
CCN1/C(=C/c2ccc3cccc(C)c3[n+]2CC)Sc2ccccc21	N-glyco inh inconclusive (no result: Wnt act, Vif imaging, esBAF inh)
COc1ccc(-c2noc(Cc3ccccc3OC)n2)cc1	esBAF inh inconclusive (no result: Wnt act)
CC(C)c1nc(SCC(=O)N2CCOCC2)c2c(=O)n(C)c(=O)n(C)c2n1	none
COC(=O)C1CCN(C(=O)C2CCC(=O)N(CCc3cccc(F)c3)C2)CC1 (stereo not drawn)	esBAF inh 53
COc1ccc(-c2ccc(-c3noc(C)n3)c(OC)n2)cc1	MITF TRPM1 HTS 90.9, esBAF inh inconclusive (no result: Wnt act, Vif imaging)
COc1ccc(CCN2C(=O)CC(N3CCN(S(=O)(=O)c4ccccc4)CC3)C2=O)cc1 (stereo not drawn)	none
CCCNC(=O)C1(C)CCN1C(=O)Cc1ccc(C(C)C)cc1 (stereo not drawn)	none (no result: MITF TRPM1 HTS, PfHsp90 set2)
O=C(CNC(=O)c1ccco1)N/N=C/c1cc(Br)ccc1O	none (no result: MITF TRPM1 HTS)
Brc1ccccc1OCCCOc1cccc2cccnc12	esBAF inh 77.3 (no result: MITF TRPM1 HTS)
Cc1cc(C)n(CC(O)COc2ccc(Cl)cc2Cl)n1 (stereo not drawn)	esBAF inh 52 (no result: MITF TRPM1 HTS)
CC(=O)Nc1cccc(N(C)S(C)(=O)=O)c1	none
COc1ccc(NS(=O)(=O)c2cc(NC(=O)Cc3n[nH]c(=O)c4ccccc34)ccc2OC)cc1	none
Cc1cccc(Nc2nc(-c3ccc(F)c(C)c3)cs2)n1	Wnt act 45.7, esBAF inh 57.6

Compound activity as filed in PubChem BioAssay.
